Bioassay records as filed in PubChem BioAssay.
Wnt act: activators of Wnt/beta-catenin signaling; AID 743398; activation, % at 9.35 µM; 1.2% of 300,000 active; Wnt/beta-catenin reporter cell assay, activator, plate reader; in the data active = activation above about 30%, passing the limit was not always enough; inconclusive = no clear call, values can overlap the other calls;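 also: 0% = neutral control wells and 100% = positive control wells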
Statin myotox sup: protects C2C12 myotubes from simvastatin toxicity; AID 602340; ATP luminescence, 48 h; scaled: DMSO 0, geranylgeraniol control 100; 0.78% of 330,000 active; rescue of ATP level, % at 7.49 µM;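 active = mean ATP rescue above about 67%, or every replicate alone reaching that limit, limit read from the data, passing the limit was not always enough; inconclusive = no clear call, values can overlap the other calls; inactive = mean under the limit and some replicate under it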;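 also: myotubes were challenged with 10 µM simvastatin during compound exposure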
esBAF inh: inhibitors of esBAF chromatin remodeling in mouse ES cells | Bmi1-luciferase knock-in reporter, 24 h; 100% = twice the neutral-well signal | reporter increase, % at 12.5 µM | 2% of 350,000 active | AID 602393; in the data active = activation above about 40%; inconclusive = no clear call, values can overlap the other calls;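 also: 0% = median of the plate's neutral control wells and 100% = double that signal; a rise in the Bmi1 reporter signal indicates esBAF inhibition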
MITF act: activators of MITF-driven TRPM1 promoter activity in SK-MEL-5 cells; activation, % at 12.5 µM; SK-MEL-5 TRPM1-promoter luciferase, 24 h; % of positive control, neutral wells = 0; 0.75% of 300,000 active;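 active = mean activation of at least 80% with every replicate also reaching 80%; inconclusive = mean reaches 80% but some replicate falls short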;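 also: 0% = neutral control wells and 100% = parthenolide positive control wells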
Rtt109 HAT inh: C. albicans Rtt109 histone acetyltransferase inhibition; purified Rtt109/Vps75, ThioGlo CoA-SH fluorescence, 4 h; inhibition, % at 34.9 µM; Q5AAJ8; AID 540336; 0.16% of 330,000 active;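 active = inhibition of at least 50% in every replicate; inconclusive = best replicate reaches 50% inhibition but some replicates fall short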
Target sequence (Q5AAJ8 whole entry, looked up): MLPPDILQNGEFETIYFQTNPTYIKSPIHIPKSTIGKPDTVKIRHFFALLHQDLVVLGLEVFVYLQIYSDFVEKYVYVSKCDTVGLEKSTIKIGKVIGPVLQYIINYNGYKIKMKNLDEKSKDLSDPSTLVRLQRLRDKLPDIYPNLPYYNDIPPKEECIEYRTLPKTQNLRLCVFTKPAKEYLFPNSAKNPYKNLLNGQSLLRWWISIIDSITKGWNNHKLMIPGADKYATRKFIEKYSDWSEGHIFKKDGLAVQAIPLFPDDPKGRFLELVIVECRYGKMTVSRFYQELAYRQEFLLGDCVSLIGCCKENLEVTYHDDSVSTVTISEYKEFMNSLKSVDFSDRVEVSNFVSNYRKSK
Starred values were filed as active, the others as inactive; ? = inconclusive; · = not tested or not shown. The list is not random: actives were taken first. Their share in the collection is about 3.1%.

SMILES | Wnt act | Statin myotox sup | esBAF inh | MITF act | Rtt109 HAT inh
O=C(CNc1ccccc1)N/N=C/c1ccc2c(c1)OCO2 | 14 | 1 | 11 | 4 | -2
C[C@H]1CN([C@@H](C)CO)C(=O)c2cc(C#Cc3cccnc3)cnc2O[C@H]1CN(C)C(=O)CN(C)C | · | 4 | -5 | · | ·
COCC#Cc1ccc2c(c1)O[C@H](CN(C)C(=O)NC(C)C)[C@@H](C)CN([C@H](C)CO)S2(=O)=O | · | -13 | 0 | · | ·
O=C1C=C(c2ccccc2)C[C@H](c2cccs2)[C@H]1n1cnc([N+](=O)[O-])c1 | 0 | 137* | -9 | 12 | 7
C[C@H](CO)N1C[C@H](C)[C@@H](CN(C)Cc2ccc(C(=O)O)cc2)OCCCC[C@H](C)Oc2ccc(NS(=O)(=O)c3cccs3)cc2C1=O | · | · | 3 | · | ·
COc1ccc(C#Cc2ccc3c(c2)c(=O)c2ccccc2n3C)cc1 | 2 | -2 | -3 | -3 | -10
O=C(OC(C(=O)NCc1ccccc1)c1ccccc1F)c1ccco1 (configuration not stated) | 1 | 1 | 0 | -5 | -9
O=C(NCCOc1ccccc1)c1cc2ccccc2o1 | 15 | · | 13 | 102* | -9
O/N=C/c1ccc(OCc2ccccc2)c(Br)c1 | 42* | · | · | 73 | 7
N#Cc1c(Nc2ccccc2C(F)(F)F)s[nH]c1=O | 2 | · | · | · | ·
COc1cccc(C(=O)Nc2ccc3c(c2)C(=O)N(C)[C@@H]2CC[C@@H](CC(=O)NCc4ccc(F)cc4)O[C@H]2CO3)c1 | · | -30 | 0 | · | ·
O=C(Nc1cnn(Cc2c(Cl)cccc2Cl)c1)c1ccc([N+](=O)[O-])cc1 | · | -33 | 73* | 29 | -8
O=C(C[C@H]1CC[C@H]2[C@@H](COC[C@@H](O)CN2C(=O)c2cc(Cl)cc(Cl)c2)O1)N1CCc2ccccc2C1 | · | 81* | -5 | · | ·
Cc1nc(-c2ccc(NC(=O)c3ccco3)cc2)cs1 | -9 | -122 | -77 | -70 | 7
COCC(=O)N(C)C[C@@H]1Oc2ncc(C#CCC3CCCC3)cc2C(=O)N([C@H](C)CO)C[C@H]1C | · | 9 | -24 | · | ·
CO[C@@H]1CN(C)C(=O)c2ccc(NS(=O)(=O)c3cn(C)cn3)cc2OC[C@H](C)N(C)C[C@@H]1C | · | -3 | -3 | · | ·
Cc1ccc(S(=O)(=O)N[C@H]2CC[C@@H](CCn3cc(C(C)C)nn3)O[C@@H]2CO)cc1 | · | -3 | 6 | · | ·
COc1ccc(-c2csc(Nc3cccc(C)n3)n2)cc1C | 37* | -4 | 45* | · | -1
CCOc1cc(C(=O)Nc2cccc3ncccc23)cc(OCC)c1OCC | -1 | 107* | 2 | -6 | 4
COc1ccccc1-c1coc2cc(O)cc(O)c2c1=O | · | -14 | 46* | 31 | -3
COc1cccc(S(=O)(=O)Nc2ccc3c(c2)[C@@H]2C[C@H](CC(=O)NCc4cccc(F)c4)O[C@@H](CO)[C@@H]2O3)c1 | · | 1 | -8 | · | ·
COC(=O)CNC(=O)c1ccccc1 | -1 | 7 | -1 | 8 | -3
Cc1ccc(NC(=O)/C(C#N)=C/c2ccc(C)s2)c(C)c1 | · | 10 | 42* | 42 | -3
COc1cccc(Nc2nc(-c3sc(NC(=O)c4ccccc4)nc3C)cs2)c1 | 2 | -5 | 52* | -16 | -6
COc1ccc(C(=O)Nc2ccccn2)cc1 | · | -5 | -5 | -1 | 0
SMILES | Wnt act | Statin myotox sup | esBAF inh | MITF act | Rtt109 HAT inh
COC(=O)C[C@@H]1C[C@H]2c3cc(NC(=O)NC4CCCCC4)ccc3O[C@H]2[C@H](CO)O1 | · | -3 | -11 | · | ·
COc1cccc(/C=N/NC(=O)c2cccc(N3CCCC3=O)c2)c1 | 18 | 9 | 73* | 77 | 0
Cn1cnc(S(=O)(=O)N[C@@H]2CC[C@H](CC(=O)Nc3ccccc3)O[C@@H]2CO)c1 | · | -4 | -5 | · | ·
CC(Sc1ccsc1[N+](=O)[O-])C(=O)NCc1ccccc1 (configuration not stated) | 54* | · | · | · | ·
CC(C)c1cn(CC[C@H]2CC[C@H](NC(=O)C3CCC3)[C@@H](CO)O2)nn1 | · | 6 | 10 | · | ·
CCC(=O)N1[C@H](CN(C)C(C)=O)[C@H](c2ccc(-c3cccc(F)c3)cc2)[C@@H]1CO | · | -4 | -5 | · | ·
Cc1ccc(/C=N/NC(=O)c2ccco2)s1 | 45* | -5 | 13 | 44 | -8
CCC(NC(=O)c1cc(COc2cc(C)c(Cl)c(C)c2)on1)c1ccncc1 (configuration not stated) | -1 | 58 | 1 | 4 | 6
Cc1ccc(NC(=O)C2CCCN(c3ncccn3)C2)c(C)c1 (configuration not stated) | 4 | 47 | 51* | 48 | -14
Oc1ccc(-c2nnc(SCC3CCCCC3)o2)cc1 | 53* | 19 | ? | · | 4
CN(C)c1ccc(C2C3CCCc4ccccc4C3=NN2C)cc1 (configuration not stated) | 1 | -9 | 47* | 32 | 4
Cc1cc(C)nc(-n2nc(C)c3c(C(F)F)cc(C)nc32)n1 | -1 | 115* | -8 | ? | -10
CC1CCN(c2ccc(NC(=O)c3ccc([N+](=O)[O-])o3)cc2)CC1 | -20 | 83* | · | -81 | -1
Cc1ccc(-c2cn(-c3ccccc3F)c(=S)[nH]2)cc1 | 13 | -8 | 47* | 53 | -1
COc1ccc(CC(NC(C)=O)C(=O)NC2CCN(c3nc(C)cc(C)c3C#N)CC2)cc1 (configuration not stated) | -2 | · | · | -8 | 53*
COc1ccc(S(=O)(=O)n2ccc(-c3ccc(OCCN(C)c4ccccn4)cc3)n2)cc1 | -8 | 26 | -1 | · | -3
Cc1cc(=S)[nH]c2c(C)cccc12 | · | 74* | -3 | 1 | -2
COc1ccc(/C=N/n2cnnc2SCCO)cc1OC | · | 2 | 6 | -1 | 9
O=C(Cc1ccncc1)N[C@H]1CC[C@@H](CCn2cc(-c3ccccc3F)nn2)O[C@H]1CO | · | -1 | 8 | · | ·
COc1ccc(C)cc1NCc1cc(=O)oc2cc(-c3ccccc3)c(O)cc12 | · | 0 | 62* | 34 | -5
CC=Cc1ccc2n(c1=O)C[C@@H]1[C@@H](CO)[C@H](C(=O)Nc3ccc(-c4ccccc4)cc3)N(C)[C@H]21 (mixture of isomers) | · | -4 | 61* | · | ·
COCCN=C1Sc2nc3c(C)cccc3cc2CN1Cc1ccco1 | 28 | 114* | -3 | -13 | -7
Clc1cccc(N/N=C/c2ccc(N3CCOCC3)cc2)c1 | -2 | -47 | -5 | ? | 0
C[C@@H]1CCCCO[C@@H](CN(C)Cc2ccc3c(c2)OCO3)[C@H](C)CN([C@H](C)CO)C(=O)c2cc(NS(=O)(=O)c3ccc(Cl)cc3)ccc2O1 | · | · | -10 | · | ·
CNC(=O)C[C@@H]1CC[C@@H]2[C@@H](COc3ccc(NC(=O)Nc4ccccc4F)cc3C(=O)N2C)O1 | · | -5 | -4 | · | ·
COc1ccc2cc3cc(C(=O)N(C)C4CCCCC4)oc3nc2c1 | 1 | -28 | 51* | 68 | -5
Cc1ccc2c(Cl)c(C(=O)Nc3cc(C)on3)sc2c1 | 42* | 6 | 60* | 53 | -9
